# About 420 (0.61%) of roughly 69,000 compounds showed an effect of 50% or more. This is one part of a sample in which strong results are shown more often than they occur.
# Target: T1, Histidine--tRNA ligase (Leishmania infantum) (UniProt A4I591)
# T1 sequence (whole entry): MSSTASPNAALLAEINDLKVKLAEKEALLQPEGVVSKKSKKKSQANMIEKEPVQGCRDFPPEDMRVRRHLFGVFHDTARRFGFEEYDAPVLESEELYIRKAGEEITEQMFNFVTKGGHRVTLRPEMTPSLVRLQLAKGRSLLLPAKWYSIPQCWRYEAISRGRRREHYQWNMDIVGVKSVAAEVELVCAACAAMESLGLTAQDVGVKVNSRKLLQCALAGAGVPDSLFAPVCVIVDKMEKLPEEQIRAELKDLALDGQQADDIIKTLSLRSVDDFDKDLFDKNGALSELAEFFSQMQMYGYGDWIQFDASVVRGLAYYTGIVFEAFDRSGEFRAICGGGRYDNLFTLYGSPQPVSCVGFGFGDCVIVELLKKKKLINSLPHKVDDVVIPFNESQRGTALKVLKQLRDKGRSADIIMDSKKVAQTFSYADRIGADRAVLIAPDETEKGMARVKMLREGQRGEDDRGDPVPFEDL
# Test: Leishmania infantum Histidine tRNA synthetase (LdHisRS)
# Assay type: functional
# Design: scale not given: in the data most compounds retested in dose-response had high values
# Conditions: 30 µM
row,Structure (SMILES),Percent Effect
1,Cc1nc(CCN)cc(N2CCC(O)(c3ccccc3)C2)n1 (configuration not stated),7.04%
2,Cc1ccsc1C(=O)Nc1cnn(CC(=O)NC2CCCC2)c1,3.23%
3,c1cncc(-c2ccc3c(c2)CCC32CCN(Cc3nccs3)CC2)c1,48%
4,Cc1nonc1CN(C)c1nc(-c2cccnc2)nc2c1CCNC2,67.5%
5,CN(C)C(=O)c1nc2c(s1)CCCN2Cc1ccccc1,-245%
6,COC1CCN(C(=O)Cn2cccc(C(F)(F)F)c2=O)C1 (configuration not stated),18.8%
7,CCO[C@H]1CN(CC2CCOCC2)[C@@H]2CCCO[C@H]12,7.92%
8,Cn1nc2c(cc1=O)CN(Cc1nc(-c3ccoc3)no1)CC2,16%
9,COCC1c2c(cnn2C)CCN1C(=O)c1cscn1 (configuration not stated),11.7%
10,CNc1cc2c(nn1)CCN(C(=O)c1cc(F)cc(F)c1)C2,21.3%
11,Cc1csc(CN(C)C(C)C(=O)N2CCc3ccccc3C2)n1 (configuration not stated),55.8%
12,COC[C@@]12CC[C@@H](N3CCOCC3)C[C@H]1CCN(c1cc(C)ccn1)C2,19.4%
13,NC(=O)C1CCCN(Cc2c(-c3ccco3)[nH]c3ncccc23)C1 (configuration not stated),55.6%
14,COC[C@@]12CCC[C@@H]1CN(C(=O)CN(C)C)C2,5.77%
15,COc1cccc(OCC(=O)Nc2cc(C)cnc2OC)c1,-3.17%
16,Cc1ccc(C(=O)N2C[C@@H]3[C@@H](C2)OCC(=O)N3Cc2cccnc2)o1,22.1%
17,CCN1CC2(CCOCC2)c2cc(NS(=O)(=O)CC)ccc21,75.2%
18,Cc1cccc(NC(=O)c2[nH]nc(C(C)C)c2Br)n1,12.5%
19,CS(=O)(=O)CC(=O)N1C[C@@H]2COC[C@]2(c2nnc(C3CC3)o2)C1,15.1%
20,Cc1ccc(S(=O)(=O)Nc2ccc(-n3cccc3C(=O)O)c(C)c2)cc1,6.25%
21,CCOc1c(Cl)cc(Cl)cc1CNCCCn1ccnc1,58.3%
22,COc1ccc(C2CC(=O)Nc3c2cnn3C)cc1 (configuration not stated),1.91%
23,O=C(c1ccco1)N1C[C@@H]2OCCN(CCN3CCCC3)[C@@H]2C1,6.01%
24,CC(=O)N1CC[C@H]2CC(=O)N(CCc3c[nH]cn3)CC[C@H]2C1,9.46%
25,O=C([C@@H]1C[C@@H]2CCN(Cc3ccco3)C[C@H]2O1)N1CCCO1,15%
26,COc1ccc(N)c(N2CCN(C(C)=O)CC2)n1,61.6%

row,Structure (SMILES),Percent Effect
1,CCn1nnc2c1C(COCC(=O)N(C)C)CN(Cc1ccoc1)C2 (configuration not stated),5.66%
2,O=C1NCCO[C@H]2CN(C(=O)Cc3ccco3)CC[C@@H]12,18%
3,CCO[C@@H]1C[C@H]2CN(S(=O)(=O)c3cccs3)CCN2C1,7.89%
4,N#Cc1c(SCCN2CCCCCC2)sc2c(O)cc(O)nc12,24.7%
5,CC(C)OCCCNC(=O)[C@@]12CNC[C@@H]1CN(S(C)(=O)=O)C2,-3.23%
6,Cc1cccc2c1nc(COCC(=O)O)n2-c1cnc(N)cn1,68.3%
7,CC1=N[C@@]2(CC[C@@H]3CN(C(=O)NC(C)C)C[C@@H]32)C(=O)N1CC1CC1,11.1%
8,CCCn1cc(NC(=O)c2cccc3cccnc23)ccc1=O,75.9%
9,c1cnc(N2CCO[C@H]3CN(CC4CCCC4)C[C@H]32)cn1,9.91%
10,O=C1CC(c2ccncc2)c2c(c(C(=O)O)cn2-c2ccc(F)cc2)N1 (configuration not stated),29.1%
11,Cc1ccc(CN2CC[C@H]3C(=O)N(Cc4cccnc4)CCO[C@H]3C2)o1,5.88%
12,CC(=O)Cc1c(C)nn(-c2cncc(N)c2)c1C,64.6%
13,O=C(c1cnccn1)N1CCN2C[C@H](OCc3ccccc3F)C[C@H]2C1,1.37%
14,CCCOCC1CCN(C(=O)Cn2cccc(C(F)(F)F)c2=O)C1 (configuration not stated),12%
15,O=C(Nc1ccccn1)c1csc(NC2CCCC2)n1,28.1%
16,CN(CCO)Cc1nnc(C2CCN(C[C@H]3[C@@H]4CNC[C@@H]43)CC2)n1C,9.38%
17,CCn1cc(CNc2ccc(F)c(F)c2)cn1,3.54%
18,O=C(c1cc(-c2ccco2)nc2c(Cl)cccc12)N1CCS(=O)(=O)CC1,15%
19,Nc1nccc(C2CN(Cc3ccc(-c4ccccc4C(=O)O)o3)C2)n1,54.9%
20,Cn1cc(CN2CCC[C@]3(C(=O)O)CN(c4ncccn4)C[C@@H]3C2)cn1,27.8%
21,O=C(c1ccccc1)N1C[C@@H]2CCCO[C@@H]2[C@H](N2CCCC2)C1,22.8%
22,Cc1ccc(NC2CCN(C(=O)c3c(C)noc3C)CC2)nn1,28%
23,CN1[C@H](CN2CCCC2)C[C@@H]2CN(Cc3ccoc3)CC[C@@H]21,6.84%
24,CN(C)C[C@H]1OC[C@@H]2CCN(S(=O)(=O)c3ccc(F)cc3)C[C@@H]21,-4.59%
25,CCN1C[C@H]2C3(CCN(S(C)(=O)=O)CC3)CC[C@@]2(C(=O)N(C)C)C1,12%
26,Cc1nnc(NCCC(=O)NCc2ccccc2)c(C#N)c1C,31.5%

row,Structure (SMILES),Percent Effect
1,COc1cc(CN2C[C@@H]3CNC(=O)[C@H](C)[C@@H]3C2)cc(OC)c1,21.1%
2,O=C(CC1CC1)N[C@@H]1CN(Cc2ccco2)C[C@@H]2CCCO[C@@H]21,17.1%
3,CN(C)CC(=O)N1CCC2(CCc3ccc(-c4ccncc4)cc32)CC1,22.4%
4,CNC1CCN(C2CCN(c3ccc(-c4ccco4)cc3)CC2)CC1,42.1%
5,COCCN1C(=O)[C@H]2CC[C@@H]1CN(Cc1nnc(C3CC3)o1)C2,-2.04%
6,O=C(NCC1CC1)[C@H]1C[C@H]2OCC[C@H]2N(Cc2ccoc2)C1,10.5%
7,CN(C)C(=O)CN1CC[C@H]2CN(S(C)(=O)=O)C[C@@H]2C1=O,15.5%
8,CN(C)C(=O)CO[C@H]1CN(Cc2cccc(C#N)c2)[C@@H]2COC[C@H]12,-11.4%
9,CCCN(C(=O)c1cnc(C)cn1)c1nc2c(s1)CCc1c-2cnn1C,99%
10,Cn1cc(NC(=O)N2CCC(Cc3ccccc3)CC2)ccc1=O,101%
11,Cn1ccnc1Sc1ccc(S(N)(=O)=O)cn1,10.3%
12,O=C(c1ccoc1)N1CC[C@@H]2O[C@H](COCc3ccccn3)CC[C@@H]21,7.52%
13,Cc1ccc(CN2C[C@@H](OCc3csc(C)n3)[C@H]3COC[C@H]32)s1,21%
14,Cc1cc(N2CCN(CC(=O)N(C)C)CC2)nc(-c2ccncc2)n1,51.4%
15,O=C1CC(c2cccnc2)c2c(c(C(=O)O)cn2-c2ccccc2F)N1 (configuration not stated),20.6%
16,O=C(NC1CC1)[C@@H]1C[C@@H]2CCN(Cc3ccccc3)C[C@@H]2O1,-7%
17,NC(=O)C1CCN(C(=O)Cc2cnc(-c3c(Cl)cccc3Cl)s2)CC1,12.1%
18,NC(=O)c1cnc2n1CCN(C(=O)c1ccc(-c3cc[nH]n3)cc1)C2,14.9%
19,Cc1cc(C)n(C2CN(CC(=O)N(C)Cc3ccsc3)C2)n1,43.8%
20,CCCn1nc2c(cc1=O)CN(CC1CCCCO1)CC2 (configuration not stated),79.5%
21,Cc1cnc(C(=O)N2CCC(COCc3ccccc3)C2)cn1 (configuration not stated),2.67%
22,CCCN(CCc1ccccn1)C(=O)CCc1cnn(C)c1,1.21%
23,CCn1nc2c(cc1=O)CN(c1nc3ccccc3s1)CC2,72.7%
24,CCCn1nc2c(cc1=O)CN(Cc1c(C)noc1C)CC2,27.3%
25,CCc1ccc(-c2c(C)c(-c3cnn(C)c3)nc(N)c2C#N)o1,19.7%
